The text below walks through data of PubChem BioAssay (NCI).

SMILES strings stand for the structures. Compounds without any hit were thinned out: in the full panel of roughly 83,000, 20% have a hit.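 Treatment: one concentration, 48 hours, 96-well format. Scoring: percent growth, with anything below 10 considered active.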 Values without a mark were called inactive. The source made the active and inactive calls.

The subject of the assay is SK-MEL-5 melanoma. Put plainly: NCI-60 one-dose screen, 48 h (100 = growth as untreated, 0 = no growth, -100 = all killed). The note with it: 10 µM unless noted. Here is the method:
Growth inhibition of the SK-MEL-5 human tumor cell line is measured as a screen for anti-cancer activity. Cells are grown in 96 well plates and exposed to the test compound for 48 hours. Compounds are tested at a single concentration, which is 10^-5 M for most compounds. The reported endpoint is percent growth (GI% or GIPRCNT), where numbers from 0 - 100% represent growth inhibition, and numbers from -100% - 0 represent cell death. For example, a value of 40 represents 60% growth inhibition. A value of 0 means no net growth occurred over the course of the experiment. A value of -40 indicates 40% of cells at the beginning of the experiment died by the end of the experiment. A value of -100 means all cells are dead at the end of the experiment.
NCI-60 Human Tumor Cell Lines Screen was performed using the standard one-dose NCI protocol, which is described in more detail at https://dtp.cancer.gov/discovery_development/nci-60/default.htm.
Compounds with GIPRCNT values below 10 were considered active. Activity score was based on GIPRCNT using the following formula: […]
Score is 0 for GIPRCNT values of 100 or above, 50 for GIPRCNT values of 0, and 100 for GIPRCNT values of -100.
With `COc1ccc(-c2cc(-c3ccc(Nc4nc(Nc5ccc(Cl)cc5)nc(Nc5ccc(Cl)cc5)n4)cc3)no2)cc1`, the growth is 73%.

For the compound `COc1cc(CNC(=O)CCCC/C=C/C(C)C)ccc1OCc1cn(-c2ccc(C(F)(F)F)cc2)nn1`, the growth was 97.1%. In the case of `CCOC(=O)CSc1nc2sc3c(c2c(=O)n1-c1ccccc1)CCCCC3` it was 97.6%.

`FC(F)(F)c1cc(N2CCCCC2)nc(NCCCNc2ccnc3cc(Cl)ccc23)n1`: the growth is 27.1%. In the case of `Cc1ccc2nc(/C=C/c3ccc(N(C)C)cc3)cc(C)c2c1` it was 33.3%; in that of `CC1(C)C2=C(C(=O)N1Cc1ccccc1)C(c1ccco1)N(C(=O)C1CCC1)CCN2` (stereo not given), 105%.

With `Cc1ccccc1NC(=O)c1sc2nc3c(cc2c1N)CCCC3`, the growth was 20.5%. In the case of `CCN(CC)c1ccc(/C=N/NC(=O)c2ccccc2Nc2ccnc(C(F)(F)F)c2)c(O)c1`, the growth is 3.96% (active). In the case of `COc1ccc(C(=O)/C=C/c2ccc(Cl)cc2)cc1S(N)(=O)=O` it was 85.7%. The value for `Cc1ccc(-c2nn(CC(=O)N3CCOCC3)c(N)c2C#N)cc1` was 102%. The value for `O=C(Nc1ncc(Cc2ccc(Cl)cc2)s1)c1ccc2c(c1)OCCO2` was -21.3% (active); that for `CCOC(=O)c1c(NC(=S)Nc2ccc([N+](=O)[O-])cc2)sc2c1CCCCC2` was 42.6%. Consider `N#Cc1c(-c2ccc(Cl)cc2)nc(NN=Cc2cccc(Cl)c2)nc1N1CCOCC1`, for which the growth is 92.5%. Consider `O=C(/C=C/c1ccco1)Nc1ncc(Cc2ccc(F)cc2)s1`, for which the growth was 25.9%. Turning to `COC1=C(OC)C(=O)C(CCCCCCCCCCO)=C(C)C1=O`, the growth is 45%. In the case of `CCN(CC)CCCC(Nc1c2ccc(Cl)cc2nc2ccc(OC)cc12)c1ccncc1` (stereo not given), the growth is 88.4%.

On to `Cc1c2ccncc2c(C)c2c1c1ccccc1n2CCCCCC(=O)O`, for which the growth was 89.8%. In the case of `COc1ccc(C(=O)C2OC3=C(C(=O)CC(C)(C)C3)C2c2cccc(Oc3ccccc3)c2)cc1` (stereo not given) it was 90.7%; in that of `Cc1ccc(C2(C)NC(=O)N(CC(=O)Nc3cccc(C)c3)C2=O)cc1` (stereo not given), 98.3%. The value for `CC(=O)O[C@H]1C[C@@]2(C)[C@@H](C[C@@H](O)[C@H]3[C@@]4(C)CC[C@H](N5CCCC5)[C@@H](C)[C@@H]4CC[C@@]32C)/C1=C(\CCC=C(C)C)C(=O)O` was 96.2%. The value for `Cc1ccccc1NC(=O)Cn1cc(CN2CCN(c3ccnc4cc(Cl)ccc34)CC2)nn1` was 91.2%; that for `N#CC1=C(N)Oc2c(ccc3cccnc23)C1c1ccccc1` (stereo not given) was 6.58% (active). For `O=C1/C(=C/c2ccc(-c3ccc(Cl)cc3)o2)SC(=S)N1CCc1ccc(O)cc1`, the growth is 94.5%.

`Cc1nc2sc(C(=O)Nc3ccccc3)c(N)c2cc1C(O)c1ccccc1` (stereo not given): the growth was 4.19% (active). As to `Cc1c(N2CCCCC2)[nH]c2ccccc12`, the growth was 107%. As to `CN1CC(c2ccccc2)C(C(=O)c2ccc(Br)cc2)C12C(=O)Nc1ccccc12` (stereo not given), the growth was 99%. `Cn1ncc(CC(=O)O)c1-n1nnc2cc(Cl)ccc2c1=O`: the growth was 110%. `Cn1ccnc1C(=O)/C=C/c1ccc(C(=O)Nc2ccccc2F)cc1`: the growth was 83.7%. In the case of `COc1ccc(-c2cc(-c3ccc(Cl)cc3)c(C#N)c(=O)n2CCCCC(=O)NO)cc1` it was 39.1%. The value for `O=C(CSc1nnc(-c2cc(-c3ccc(Cl)cc3)nc3ccccc23)n1-c1ccccc1)Nc1ccc(Cl)cc1` was 101%; that for `COc1cc2c(c(OC)c1OC)CCC(c1cccc(NC(=O)c3cccc(Cl)c3)c1)O2` (stereo not given) was 79.6%; that for `C=C(C)[C@@H]1CC[C@]2(COC(=O)c3cccnc3)CC[C@]3(C)[C@H](CC[C@@H]4[C@@]5(C)CCCN(C(=O)c6cccnc6)C(C)(C)[C@@H]5CC[C@]43C)[C@@H]12` was 2.5% (active).

Regarding `CO[C@]12C=C/C(=C(/C(=O)OCc3cccnc3)C(=O)CCCCCCCC[C@]3(OC)C=C/C(=C(/C(=O)OCc4cccnc4)C(=O)CCCCCCCC1)O3)O2`, the growth was -92.9% (active).

As for `C[C@H]1c2ccccc2CN1CCCOc1cc2c(cc1OCC1CC1)C1(CCCC1)C(N)=N2`, the growth was -84.6% (active). The value for `C#CCOc1ccc(C2=NN(CCCC)C3N=C(Cl)c4ncn(CCCC)c4N23)cc1OCC#C` (stereo not given) was 89.7%; that for `Cn1cc(-c2ccc3c(Nc4cccc(NC(=O)Nc5cccc(F)c5)c4)ncnc3c2)cn1` was 41.4%; that for `CCOc1cc(\C=N/N=C(N)/C(N)=N\N=C/c2ccc(O)c(OCC)c2)ccc1O` was 94.2%.

As to `CN(C)c1ccc(/C=C/C2=[N+](C)c3ccccc3C2(C)C)cc1`, the growth is -4.87% (active). `CN1CCN(c2ccc(Nc3ncc4[nH]c(=O)n(Cc5ccccc5N)c4n3)cc2)CC1`: the growth was 101%. In the case of `COC(=O)c1cc(-c2ccc(OC)c(OC)c2)[nH]c1N/N=C/c1c(Cl)cccc1Cl` it was 12.7%.
